The target of assay [1] is Progesterone receptor (Homo sapiens) (UniProt P06401). The assay is described as follows: qHTS assay to identify small molecule antagonists of the progesterone receptor (PR) signaling pathway (AID 1346795; active means well fitted inhibition curve with a large enough effect in the signal ratio in the repeat runs, not every such curve was filed as active; the % refers to the signal ratio; further: potency means the concentration at half of the fitted maximal effect). In a few lines:
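Fluorescence intensity measured 2 hr after adding beta-lactamase FRET substrate to PR-UAS-bla HEK293T cells that had been co-treated 16 hr with compound and 1 nM R5020 (final concentration) in 2% charcoal-stripped FBS.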
In general terms: qHTS replaces the single test concentration by a dilution series.

Assay [2] can be described thus: qHTS assay to identify small molecule antagonists of the progesterone receptor (PR) signaling pathway - cell viability counter screen (AID 1346798). Further: series mostly up to about 92 µM; nearly all actives have a fitted effect of over 50% in size. In a few lines: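 CellTiter-Glo luminescence; PR-UAS-bla HEK293T, 3,000 cells/well; compound + R5020, 16 hr, 37C/5% CO2; 30 min RT before read.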
Assay [3] in a line: qHTS assay to identify small molecule agonists of the progesterone receptor (PR) signaling pathway - cell viability counter screen (AID 1346799; calls by dose curve; further: nearly all actives have a fitted effect of over 45% in size). In short, it runs like this: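 In parallel with the beta-lactamase readout, cytotoxicity toward PR-UAS-bla HEK293T cells was measured by CellTiter-Glo luminescence following 16 hr compound incubation in 2% charcoal-stripped FBS medium.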

The nature of assay [4]: qHTS assay to identify small molecule antagonists of the TGF-beta/Smad signaling pathway - cell viability counter screen (AID 1346824). Further: nearly all actives have a fitted effect of over 50% in size. In a few lines: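 SBE-bla HEK 293T cells were plated overnight at 37 C, then given compounds in DMSO plus TGF-beta1 (added as 0.25 ng/mL solution) for 5 hr. After the bla read, CellTiter-Glo was added to the same wells and luminescence read after 30 min at room temperature.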

Assay [5] in a line: qHTS assay to identify small molecule agonists of the TGF-beta/Smad signaling pathway - cell viability counter screen (AID 1346829). Further: top concentration of the series differs between compounds; nearly all actives have a fitted effect of over 45% in size. In short, it runs like this:
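CellTiter-Glo luminescence readout; SBE-bla HEK 293T cells, overnight plating, compound 5 hr at 37 C/5% CO2, then bla substrate 2 hr RT, then CellTiter-Glo 30 min RT.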

The nature of assay [6]: qHTS assay to identify small molecule agonists of the TGF-beta/Smad signaling pathway (AID 1346859; active means well fitted activation curve with a large enough effect in the signal ratio in the repeat runs, not every such curve was filed as active; the % refers to the signal ratio; further: series mostly up to about 77 µM). In a few lines:
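After overnight seeding, SBE-bla HEK 293T cells are dosed with compounds in DMSO and kept 5 hr at 37 C, 5% CO2. LiveBLAzer-type FRET substrate is then applied for 2 hr at room temperature.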

Assay [7] has as its target Thyrotropin-releasing hormone receptor (Homo sapiens) (UniProt P34981). The experiment in a line: qHTS assay to identify small molecule antagonists of the thyrotropin-releasing hormone receptor (TRHR) signaling pathway (AID 1346877; active means well fitted inhibition curve with a large enough effect in the repeat runs, not every such curve was filed as active; further: series mostly up to about 51 µM). In a few lines:
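HEK293/TRHR cells, 18 h, 37 °C; Ca2+ dye 2 h; cpd 5 min RT; TRH 1 nM final; fluorescence read 3 min, 1 s intervals; 15 concs, triplicate.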

Assay [8] has the same target. The experiment in a line: qHTS assay to identify small molecule agonists of the thyrotropin-releasing hormone receptor (TRHR) signaling pathway (AID 1346891; calls by dose curve;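 further: HEK293 cells expressing TRHR with calcium dye readout; series mostly up to about 58 µM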). In a few lines: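 Compounds were tested as agonists at 15 concentrations, in triplicate, on TRHR-Hek293 cells; calcium-sensitive dye fluorescence was recorded for 3 min following addition.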
Assay [9] can be described thus: Human pregnane X receptor (PXR) small molecule agonists, qHTS cell viability counter screen (AID 1346977). Further: nearly all actives have a fitted effect of over 50% in size. In short, it runs like this: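 Viability counter screen: CellTiter-Fluor signal in PXR-Luc HepG2 cells, 24hr compound exposure, 37C, 5% CO2.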
Assay [10] is described as follows: Caspase-3/7 induction in HepG2 cells by small molecules, qHTS assay (AID 1346978). Further: nearly all actives have a fitted effect of over 15% in size. In a few lines:
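Wild-type HepG2 cells (2,000/well) were settled 5 h at 37 C, 5% CO2, then exposed to compounds in DMSO for 17 h. Caspase-3/7 activity was read by luminescence 30 min after adding Caspase-Glo 3/7 reagent at room temperature.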

Assay [11] can be described thus: Caspase-3/7 induction in CHO-K1 cells by small molecules, qHTS cell viability counter screen (AID 1346979). Further: nearly all actives have a fitted effect of over 35% in size. In short, it runs like this:
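Viability readout by fluorescence (CellTiter-Fluor) on wild-type CHO-K1 cells exposed for 16hr at 37C and 5% CO2 to compounds delivered in DMSO; reagent incubated 1hr before reading.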

The nature of assay [12]: Caspase-3/7 induction in CHO-K1 cells by small molecules, qHTS assay (AID 1346980). Further: nearly all actives have a fitted effect of over 15% in size. In a few lines: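 Wild-type cells were seeded at 1,500 per well and settled 5 hr at 37 C, 5% CO2, then exposed to DMSO-dissolved compounds for 17 hr. Caspase-Glo 3/7 reagent was added, and luminescence was read after 30min at room temperature.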
The nature of assay [13]: Caspase-3/7 induction in HepG2 cells by small molecules, qHTS cell viability counter screen (AID 1346981). Further: series mostly up to about 92 µM; nearly all actives have a fitted effect of over 30% in size. In short, it runs like this:
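Fluorescence read-out of live-cell protease activity (CellTiter-Fluor) after 1 hr with reagent. This was measured in the same wells as the caspase-3/7 luminescence, on HepG2 cells exposed to DMSO-dissolved compounds for 16 hr at 37 C.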

Assay [14] has as its target Cytochrome P450 2D6 (Homo sapiens) (UniProt P10635). The assay is described as follows: Cytochrome P450 Family 2 Subfamily D Member 6 (CYP2D6) small molecule antagonists: luciferase reporter qHTS assay (AID 1671196). Further: nearly all actives have a fitted effect of over 50% in size. Further: potency means the concentration at half of the fitted maximal effect. In a few lines:
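Luminogenic proluciferin substrate, CYP2D6 enzyme; 10 min RT preincubation with compound, NADPH regeneration system added, 1 h RT. Stop/detection reagent, 20 min RT, luminescence read (RLU). Signal proportional to CYP activity.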
For orientation: In a reporter assay the amount or activity of a reporter protein is the signal.

Assay [15] concerns the target Cytochrome P450 2C19 (Homo sapiens) (UniProt P33261). The assay is described as follows: Cytochrome P450 Family 2 Subfamily C Member 19 (CYP2C19) small molecule antagonists: luciferase reporter qHTS assay (AID 1671197). Further: nearly all actives have a fitted effect of over 65% in size. Further: potency means the concentration at half of the fitted maximal effect. In a few lines:
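Enzyme-substrate mix with proluciferin substrate (P450-Glo CYP2C19 system) preincubated with compounds 10 min at room temperature; NADPH regeneration solution added, 37C for 1 h; detection reagent stops reaction, luminescence read after 20 min. Ketoconazole positive control.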

The target in assay [16] is Cytochrome P450 2C9 (Homo sapiens) (UniProt P11712). The assay is described as follows: Cytochrome P450 Family 2 Subfamily C Member 9 (CYP2C9) small molecule antagonists: luciferase reporter qHTS assay (AID 1671198). Further: nearly all actives have a fitted effect of over 50% in size. Further: potency means the concentration at half of the fitted maximal effect. In a few lines: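 CYP2C9 activity was measured with a P450-Glo proluciferin substrate. Enzyme–substrate mix was held with compound for 10 min at room temperature, then NADPH regeneration solution was added for 1 h at 37C. Luciferin product was read as luminescence.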

Assay [17] addresses Progesterone receptor (Homo sapiens) (UniProt P06401). The assay is described as follows: qHTS assay to identify small molecule agonists of the progesterone receptor (PR) signaling pathway (AID 1346784; calls by dose curve; further: nearly all actives have a fitted effect of over 30% in size). In short, it runs like this:
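Fluorescence from LiveBLAzer B/G FRET substrate cleavage (2 hr, RT) reported PR activation in PR-UAS-bla HEK 293T cells treated 16 hr at 37C/5% CO2 with compounds; medium contained 2% charcoal-stripped FBS.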

Assay [18] concerns the target Nuclear receptor subfamily 1 group I member 2 (Homo sapiens) (UniProt O75469). The assay is described as follows: Human pregnane X receptor (PXR) small molecule agonists, qHTS assay (AID 1346982). Further: nearly all actives have a fitted effect of over 35% in size. In short, it runs like this: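 HepG2 PXR-Luc reporter line, 5% charcoal-stripped FBS; 5 hr pre-incubation, compound (DMSO) 24 hr at 37 C/5% CO2; ONE-Glo 30 min RT; luminescence read-out.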

The target is the same in assay [19]. The assay is described as follows: CYP3A4 induction through human pregnane X receptor (PXR) by small molecules, qHTS assay (AID 1346984). Further: nearly all actives have a fitted effect of over 40% in size. In a few lines: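 HepG2-derived DPX-2 line carrying PXR plus a CYP3A4-promoter luciferase reporter; cells plated 5 hr, compound-exposed 24 hr at 37C. CYP3A4 activity probed with 3uM (final) Luciferin-IPA for 3hr, then luciferase read after One-Glo.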

The target is the same in assay [20]. The experiment in a line: Human pregnane X receptor (PXR) activation by small molecules, qHTS assay (AID 1346985). Further: nearly all actives have a fitted effect of over 40% in size. In a few lines: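 DPX-2 cells (HepG2 co-transfected with a PXR response element and a CYP3A4-promoter luciferase construct) were seeded at 2,000 per well, rested 5 hr at 37C, then exposed to DMSO-dissolved compounds for 24 hr. Activation was read as luciferase luminescence.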

Where “and” joins values, the source holds several entries; their conditions need not be identical. Identical values can stand only once. Results filed as inconclusive are left out. Some structures have more than one record in an assay (separate samples or runs), and their calls can disagree. Calls of active or inactive are those of the source. Unless noted, the call rests on the fitted dose curve; in most records, active means well fitted curve in the direction sought with a large enough effect in the repeat runs; inconclusive means weak or mixed curves; inactive means no such curve, though single readings can be large; an effect the other way counts as inactive or inconclusive.

Chain of Cytochrome P450 2C9 (Homo sapiens) (P11712 whole entry, looked up): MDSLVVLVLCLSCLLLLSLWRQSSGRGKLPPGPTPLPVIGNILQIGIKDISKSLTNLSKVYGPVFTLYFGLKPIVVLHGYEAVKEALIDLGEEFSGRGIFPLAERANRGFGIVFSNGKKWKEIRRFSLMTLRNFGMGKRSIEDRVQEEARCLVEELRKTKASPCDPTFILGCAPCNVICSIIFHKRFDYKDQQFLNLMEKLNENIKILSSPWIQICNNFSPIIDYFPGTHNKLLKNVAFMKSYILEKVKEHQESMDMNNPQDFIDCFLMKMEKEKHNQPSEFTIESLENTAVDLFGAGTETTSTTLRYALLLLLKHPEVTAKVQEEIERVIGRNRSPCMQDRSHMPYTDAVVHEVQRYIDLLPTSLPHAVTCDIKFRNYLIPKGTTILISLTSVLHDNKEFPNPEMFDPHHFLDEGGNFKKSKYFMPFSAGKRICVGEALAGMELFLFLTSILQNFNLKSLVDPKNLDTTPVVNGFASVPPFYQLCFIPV
Chain of Cytochrome P450 2C19 (Homo sapiens) (P33261 whole entry, looked up): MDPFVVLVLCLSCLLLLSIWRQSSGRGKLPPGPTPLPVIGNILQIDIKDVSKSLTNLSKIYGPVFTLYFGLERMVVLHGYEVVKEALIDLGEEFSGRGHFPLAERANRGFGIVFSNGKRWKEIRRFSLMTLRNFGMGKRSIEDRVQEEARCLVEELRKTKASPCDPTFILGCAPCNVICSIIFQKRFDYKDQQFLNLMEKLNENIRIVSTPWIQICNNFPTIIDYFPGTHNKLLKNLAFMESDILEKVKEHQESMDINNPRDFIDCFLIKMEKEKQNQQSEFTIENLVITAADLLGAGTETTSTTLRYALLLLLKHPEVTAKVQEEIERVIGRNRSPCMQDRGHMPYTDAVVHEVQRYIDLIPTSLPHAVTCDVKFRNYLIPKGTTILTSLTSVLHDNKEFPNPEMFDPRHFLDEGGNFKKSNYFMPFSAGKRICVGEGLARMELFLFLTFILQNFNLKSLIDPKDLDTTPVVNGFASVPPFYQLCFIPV
Chain of Thyrotropin-releasing hormone receptor (Homo sapiens) (P34981 whole entry, looked up): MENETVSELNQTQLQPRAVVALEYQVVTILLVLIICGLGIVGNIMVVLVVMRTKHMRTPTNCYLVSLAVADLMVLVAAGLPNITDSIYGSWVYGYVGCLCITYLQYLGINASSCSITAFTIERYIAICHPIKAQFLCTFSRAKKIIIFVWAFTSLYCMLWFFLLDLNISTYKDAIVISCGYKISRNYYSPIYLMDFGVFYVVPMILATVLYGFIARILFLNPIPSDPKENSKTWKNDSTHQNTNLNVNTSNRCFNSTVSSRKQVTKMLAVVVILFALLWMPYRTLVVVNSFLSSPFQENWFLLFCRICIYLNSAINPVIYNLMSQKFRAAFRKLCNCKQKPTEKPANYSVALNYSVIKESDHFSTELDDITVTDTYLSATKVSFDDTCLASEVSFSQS
Chain of Progesterone receptor (Homo sapiens) (P06401 whole entry, looked up): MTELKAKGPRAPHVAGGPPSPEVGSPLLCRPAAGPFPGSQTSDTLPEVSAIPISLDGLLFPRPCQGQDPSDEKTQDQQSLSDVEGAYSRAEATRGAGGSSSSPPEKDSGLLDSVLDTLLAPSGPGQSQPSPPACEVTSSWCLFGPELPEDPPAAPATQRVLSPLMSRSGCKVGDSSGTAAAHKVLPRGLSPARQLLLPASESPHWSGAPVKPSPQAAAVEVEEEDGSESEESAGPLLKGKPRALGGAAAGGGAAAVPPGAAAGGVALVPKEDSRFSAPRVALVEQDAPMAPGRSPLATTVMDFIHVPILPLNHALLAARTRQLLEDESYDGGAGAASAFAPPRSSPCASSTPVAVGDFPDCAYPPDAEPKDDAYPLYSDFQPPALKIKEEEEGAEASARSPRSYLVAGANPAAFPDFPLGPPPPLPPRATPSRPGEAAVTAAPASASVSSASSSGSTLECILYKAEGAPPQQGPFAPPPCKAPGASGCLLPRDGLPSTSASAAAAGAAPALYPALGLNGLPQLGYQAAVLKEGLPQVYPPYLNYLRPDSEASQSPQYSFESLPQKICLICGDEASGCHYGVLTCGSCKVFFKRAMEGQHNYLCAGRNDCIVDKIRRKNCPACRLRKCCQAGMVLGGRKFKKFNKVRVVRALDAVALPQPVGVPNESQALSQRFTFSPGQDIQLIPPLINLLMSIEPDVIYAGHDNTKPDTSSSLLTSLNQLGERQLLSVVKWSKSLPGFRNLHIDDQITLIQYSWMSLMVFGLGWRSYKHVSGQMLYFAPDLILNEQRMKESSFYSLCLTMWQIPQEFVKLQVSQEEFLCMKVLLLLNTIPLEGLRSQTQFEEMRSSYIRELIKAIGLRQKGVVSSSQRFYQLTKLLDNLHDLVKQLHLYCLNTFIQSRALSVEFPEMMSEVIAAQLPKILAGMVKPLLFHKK
Chain of Cytochrome P450 2D6 (Homo sapiens) (P10635 whole entry, looked up): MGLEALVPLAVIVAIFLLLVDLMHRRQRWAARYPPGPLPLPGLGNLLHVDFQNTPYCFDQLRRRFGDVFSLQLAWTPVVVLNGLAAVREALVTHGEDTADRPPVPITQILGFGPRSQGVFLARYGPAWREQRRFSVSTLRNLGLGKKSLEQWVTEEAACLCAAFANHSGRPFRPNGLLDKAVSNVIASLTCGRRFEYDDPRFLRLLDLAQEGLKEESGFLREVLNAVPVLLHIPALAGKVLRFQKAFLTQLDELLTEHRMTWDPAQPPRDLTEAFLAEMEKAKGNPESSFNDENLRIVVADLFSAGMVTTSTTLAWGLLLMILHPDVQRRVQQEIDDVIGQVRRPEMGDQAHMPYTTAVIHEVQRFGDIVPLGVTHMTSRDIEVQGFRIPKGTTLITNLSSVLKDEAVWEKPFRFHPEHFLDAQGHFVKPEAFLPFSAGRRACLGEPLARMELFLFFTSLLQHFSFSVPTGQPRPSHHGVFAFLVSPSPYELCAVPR
Chain of Nuclear receptor subfamily 1 group I member 2 (Homo sapiens) (O75469 whole entry, looked up): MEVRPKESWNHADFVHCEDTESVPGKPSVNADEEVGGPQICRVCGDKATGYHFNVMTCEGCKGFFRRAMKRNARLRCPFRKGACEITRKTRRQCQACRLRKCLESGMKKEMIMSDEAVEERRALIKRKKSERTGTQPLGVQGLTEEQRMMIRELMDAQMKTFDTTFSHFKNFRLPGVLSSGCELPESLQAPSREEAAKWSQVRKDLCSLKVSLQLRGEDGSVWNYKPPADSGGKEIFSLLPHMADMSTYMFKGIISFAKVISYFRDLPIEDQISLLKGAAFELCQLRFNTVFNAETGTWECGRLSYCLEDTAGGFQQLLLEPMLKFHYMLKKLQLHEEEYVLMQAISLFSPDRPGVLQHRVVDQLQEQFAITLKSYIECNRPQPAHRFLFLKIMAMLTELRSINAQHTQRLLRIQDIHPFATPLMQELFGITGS

For the compound `COC(=O)CC(=O)OC`, the Potency result in assay [1], in assay [2], in assay [3], in [4], in [5] and in assay [7] was “inactive” in each case. Besides, the Potency entry in assay [8], in assay [9], in assay [10], in assay [11], in assay [12] and in assay [13] was “inactive” in each case. Moreover, the Potency entry in assay [14] and in [16] was “inactive” each time. Further, in assay [6], the call was inactive. The Potency in assay [15] was 41.6 µM (active) and inactive.

Take `CCC/C=C/C=O`: the Potency entry in [17], in assay [1], in [3], in [4], in assay [5] and in assay [7] was “inactive” each time. For the same compound, the Potency entry in assay [8], in assay [9], in assay [11] and in assay [13] was “inactive” in each case. Also, the call in assay [6] was inactive. In [15], the Potency is 19.5 µM (active).

With `c1ccc2c(c1)ccc1ncccc12`, the Potency result in assay [17], in assay [2], in assay [3], in assay [4], in assay [5] and in assay [8] was “inactive” each time. Moreover, the Potency entry in assay [9], in assay [11], in assay [12], in assay [13] and in assay [16] was “inactive” in each case. Also, the compound was called inactive in [6]. In addition, the Potency in [14] is 7.91 µM (active); in assay [15], 35.3 µM (active) and 79.6 µM (active).

`C[C@]12C=CC(=O)C=C1CC[C@H]1[C@@H]3C[C@@H](O)[C@](O)(C(=O)CO)[C@@]3(C)C[C@H](O)[C@@]12F`: the Potency result in assay [17], in assay [1], in assay [2], in assay [3], in assay [4] and in assay [5] was “inactive” throughout. Further, the Potency result in assay [9], in assay [11], in assay [13], in [18], in assay [19] and in assay [20] was “inactive” each time. Further, in assay [14], the Potency entry was “inactive”. Further, in assay [6], the outcome was inactive. In addition, in [16], the Potency is 20 µM (active).

`C=C[C@H]1CN2CC[C@H]1C[C@@H]2[C@@H](O)c1ccnc2ccc(OC)cc12`: the Potency result in [17], in assay [1], in assay [2], in assay [3], in assay [5] and in assay [7] was “inactive” throughout. In addition, the Potency result in assay [8], in [9], in [10], in assay [11], in assay [12] and in [13] was “inactive” in each case. Also, the result in assay [6] was inactive.

In the case of `OC[C@H]1O[C@@H]2O[C@H]3[C@H](O)[C@@H](O)[C@@H](O[C@H]4[C@H](O)[C@@H](O)[C@@H](O[C@H]5[C@H](O)[C@@H](O)[C@@H](O[C@H]6[C@H](O)[C@@H](O)[C@@H](O[C@H]7[C@H](O)[C@@H](O)[C@@H](O[C@H]1[C@H](O)[C@H]2O)O[C@@H]7CO)O[C@@H]6CO)O[C@@H]5CO)O[C@@H]4CO)O[C@@H]3CO`, the Potency entry in assay [17], in assay [2], in assay [4], in assay [5], in assay [8] and in [9] was “inactive” throughout. Further, the Potency result in assay [10], in [11], in assay [12], in [13], in assay [19] and in assay [20] was “inactive” in each case. Moreover, the Potency result in assay [14] and in [15] was “inactive” in each case. For the same compound, the Potency result in assay [1] is “inactive and 22.9 µM (active)”; in [16], “inactive and 3.76 µM (active)”. Also, the result in assay [6] was inactive.

On to `NCCOCCO`, for which the Potency result in assay [1], in assay [2], in assay [3], in [4], in assay [5] and in [7] was “inactive” throughout. In addition, the Potency result in assay [8], in assay [9], in [11], in assay [13], in assay [18] and in assay [14] was “inactive” throughout. For the same compound, the Potency entry in assay [15] and in assay [16] was “inactive” each time. Also, in [6], the compound was called inactive.

The values are drawn from PubChem BioAssay (Tox21).
